Laboratory results published in PubChem BioAssay (EPA / NIEHS).
The source made the active and inactive calls. Rule for the calls: active = hit-call score of the fitted dose curve at least 0.9, where 1 is the maximum; inactive = score below 0.9.

Assays:
Settings in all cases: mRNA level, 48 h; actives raise or lower the signal
[1] = read-out: growth arrest and DNA damage 45 (GADD45A), GADD45A (gene 1647); test: LTEA_HepaRG_GADD45A: Life Technologies and Expression Analysis (LTEA) Assay for growth arrest and DNA damage 45 (GADD45A) using HepaRG (AID 2283458)
Method in brief: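 Human HepaRG liver cells are treated in duplicate for 48 h with chemicals in 0.5% DMSO, highest concentration 100 uM. Expression is read by qRT-PCR and analyzed in both directions against vehicle.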

[2] = read-out: Forkhead box O3 (FOXO3), FOXO3 (gene 2309); test: LTEA_HepaRG_FOXO3: Life Technologies and Expression Analysis (LTEA) Assay for Forkhead box O3 (FOXO3) using HepaRG (AID 2283459)
Method in brief: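 Differentiated human HepaRG cells, 48 h post-plating, exposed in duplicate for 48 h in serum-free induction medium; 8-point half-log series from 100 uM in 0.5% DMSO. FOXO3 mRNA by TaqMan qRT-PCR, normalized to ACTB/GAPDH/POLR2A; bidirectional fit versus DMSO.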

[3] = read-out: ABC Transporter (ABCB1), ABCB1 (gene 5243); test: LTEA_HepaRG_ABCB1: Life Technologies and Expression Analysis (LTEA) Assay for ABC Transporter (ABCB1) using HepaRG (AID 2283460)
Method in brief: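 HepaRG cells exposed in duplicate for 48 h in serum-free induction medium to eight half-log concentrations up to 100 uM in 0.5% DMSO. ABCB1 mRNA quantified by qRT-PCR, normalised to ACTB, GAPDH and POLR2A; fitted bidirectionally versus DMSO.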

[4] = read-out: growth arrest and DNA damage 45 (GADD45B), GADD45B (gene 4616); test: LTEA_HepaRG_GADD45B: Life Technologies and Expression Analysis (LTEA) Assay for growth arrest and DNA damage 45 (GADD45B) using HepaRG (AID 2283461)
Method in brief: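 Human HepaRG monolayers receive chemicals for 48 h at eight half-log concentrations, highest 100 uM, in 0.5% DMSO. Expression is measured by TaqMan qRT-PCR and normalized to ACTB, GAPDH and POLR2A.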

[5] = read-out: ABC Transporter (ABCC3), ABCC3 (gene 8714); test: LTEA_HepaRG_ABCC3: Life Technologies and Expression Analysis (LTEA) Assay for ABC Transporter (ABCC3) using HepaRG (AID 2283462)
Method in brief: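 Transcriptional change of ABCC3 in HepaRG after 48 h treatment, determined by qRT-PCR normalized to endogenous controls. Concentrations spanned eight half-log steps to 100 uM in 0.5% DMSO.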

[6] = read-out: ABC Transporter (ABCB11), ABCB11 (gene 8647); test: LTEA_HepaRG_ABCB11: Life Technologies and Expression Analysis (LTEA) Assay for ABC Transporter (ABCB11) using HepaRG (AID 2283463)
Method in brief: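 Differentiated human HepaRG cells in serum-free induction medium, dosed in duplicate for 48 h. Eight-point half-log series from 100 uM in 0.5% DMSO; ABCB11 mRNA by qRT-PCR, normalized to ACTB, GAPDH, POLR2A, fitted bidirectionally versus DMSO.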

[7] = read-out: ABC Transporter (ABCC2), ABCC2 (gene 1244); test: LTEA_HepaRG_ABCC2: Life Technologies and Expression Analysis (LTEA) Assay for ABC Transporter (ABCC2) using HepaRG (AID 2283464)
Method in brief: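 After plating and 48 h culture, HepaRG medium is replaced with serum-free induction medium and chemicals are added (8 concentrations, max 100 uM, 0.5% DMSO) for 48 h. Total RNA then undergoes qRT-PCR for ABCC2 with housekeeping normalization.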

[8] = read-out: Broad substrate specificity ATP-binding cassette transporter ABCG2 (Homo sapiens) (UniProt Q9UNQ0); test: LTEA_HepaRG_ABCG2: Life Technologies and Expression Analysis (LTEA) Assay for ABC Transporter (ABCG2) using HepaRG (AID 2283465)
Method in brief: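 Differentiated HepaRG cells were exposed for 48 h in serum-free induction medium to 8 half-log concentrations, top 100 uM, in 0.5% DMSO. ABCG2 mRNA was measured by qRT-PCR, normalized to ACTB, GAPDH and POLR2A, with bidirectional fitting versus DMSO.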

[9] = read-out: ATP-citrate lyase (ACLY), ACLY (gene 47); test: LTEA_HepaRG_ACLY: Life Technologies and Expression Analysis (LTEA) Assay for ATP-citrate lyase (ACLY) using HepaRG (AID 2283466)
Method in brief: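 Differentiated HepaRG cells exposed 48 h in serum-free induction medium to eight half-log concentrations up to 100 uM in 0.5% DMSO, duplicates. Transcript measured by Fluidigm TaqMan qRT-PCR, normalized to ACTB, GAPDH, POLR2A; bidirectional fit versus DMSO.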

Measured: AC50

Chain of Broad substrate specificity ATP-binding cassette transporter ABCG2 (Homo sapiens) (Q9UNQ0 whole entry, looked up): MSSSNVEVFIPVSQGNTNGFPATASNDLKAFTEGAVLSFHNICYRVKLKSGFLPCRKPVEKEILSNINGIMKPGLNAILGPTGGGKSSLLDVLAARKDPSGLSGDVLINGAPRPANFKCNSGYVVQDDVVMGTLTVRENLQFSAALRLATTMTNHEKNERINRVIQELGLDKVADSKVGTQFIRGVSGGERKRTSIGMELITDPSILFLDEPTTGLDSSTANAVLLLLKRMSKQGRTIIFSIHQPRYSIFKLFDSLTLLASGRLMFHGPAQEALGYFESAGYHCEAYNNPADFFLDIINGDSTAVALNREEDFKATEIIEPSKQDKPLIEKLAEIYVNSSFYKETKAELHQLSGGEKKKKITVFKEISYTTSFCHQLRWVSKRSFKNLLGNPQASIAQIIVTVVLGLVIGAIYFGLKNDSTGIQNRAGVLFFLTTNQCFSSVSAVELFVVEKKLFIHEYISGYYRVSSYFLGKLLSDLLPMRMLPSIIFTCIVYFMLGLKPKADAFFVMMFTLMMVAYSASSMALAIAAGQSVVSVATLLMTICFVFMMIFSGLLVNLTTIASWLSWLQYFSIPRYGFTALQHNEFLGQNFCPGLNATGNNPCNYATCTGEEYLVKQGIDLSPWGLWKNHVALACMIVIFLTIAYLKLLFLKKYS

ClC(Cl)=C(c1ccc(Cl)cc1)c1ccc(Cl)cc1
active: [1] 0.0693 µM | [3] 23.2 µM | [7] 10.8 µM | [8] 8.74 µM
inactive: [2] | [4] | [5] | [6] | [9]

Nc1ccc(-c2ccc(N)cc2)cc1
active: [3] 0.0737 µM | [6] 3.77 µM
inactive: [1] | [2] | [4] | [5] | [7] | [8] | [9]

CCC(C)(CC)c1cc(NC(=O)c2c(OC)cccc2OC)on1
active: [3] 1.15 µM | [6] 83 µM | [7] 6.13 µM
inactive: [2] | [4] | [5] | [8] | [9]

O=C(N[C@H]1CN2CCC1CC2)c1cc2ccoc2cn1
inactive: [2] | [3] | [4] | [5] | [6] | [7] | [8] | [9]

ClC1=C(Cl)[C@]2(Cl)[C@@H]3[C@H]4C[C@H]([C@@H]5O[C@H]45)[C@@H]3[C@@]1(Cl)C2(Cl)Cl
inactive: [2] | [3] | [4] | [5] | [9]
active: [6] 5.27 µM | [7] 2.13 µM | [8] 6.76 µM

C[C@]12CCC(=O)C=C1CC[C@@H]1[C@@H]2CC[C@]2(C)C(=O)CC[C@@H]12
inactive: [2] | [4] | [5]
active: [3] 17.1 µM | [6] 2.67 µM | [7] 50 µM | [8] 19.7 µM | [9] 88.9 µM

CCSC(=O)N(CC)C1CCCCC1
inactive: [2] | [3] | [4] | [5] | [6] | [7] | [8] | [9]

CC(C)(O)C(=O)Nc1ccc([N+](=O)[O-])c(C(F)(F)F)c1
inactive: [2] | [3] | [4] | [6] | [7] | [8] | [9]

CC(C)(c1ccccc1)c1ccc(O)cc1
inactive: [2] | [3] | [4] | [5] | [7] | [8] | [9]
active: [6] 76.1 µM

CCCCCCCCCC[N+](C)(C)CCCCCCCCCC
inactive: [3] | [9]
active: [2] 76.7 µM | [4] 78.8 µM | [5] 79.8 µM | [6] 15.8 µM | [7] 94.2 µM | [8] 72.8 µM

Oc1c(Cl)c(Cl)c(Cl)c(Cl)c1Cl
active: [2] 1.64 µM | [3] 2.1 µM | [4] 15 µM | [5] 2.09 µM | [6] 3.29 µM | [7] 2.03 µM | [8] 6.05 µM | [9] 1.61 µM

CCCCCCCCOC(=O)c1ccccc1C(=O)OCCCCCCCC
inactive: [2] | [3] | [4] | [5] | [6] | [7] | [8] | [9]

O=S(=O)(O)C(F)(F)C(F)(F)C(F)(F)C(F)(F)F
inactive: [2] | [3] | [4] | [5] | [6] | [7] | [8] | [9]

O=C(NC(=O)c1cc(F)c(F)cc1Cl)Nc1cc(F)ccc1N1CCC(C(=O)O)CC1
inactive: [2] | [4] | [5] | [7] | [8] | [9]
active: [3] 21 µM | [6] 2.05 µM

CCOC(=O)C(O)(c1ccc(Cl)cc1)c1ccc(Cl)cc1
inactive: [2] | [4] | [5] | [7] | [8] | [9]
active: [3] 73 µM | [6] 38.9 µM

ClC1=C(Cl)[C@]2(Cl)[C@@H]3[C@@H]4C[C@@H]([C@H]5O[C@@H]45)[C@@H]3[C@@]1(Cl)C2(Cl)Cl
inactive: [4] | [5] | [6]
active: [2] 0.0321 µM | [3] 0.0325 µM | [7] 4.03 µM | [8] 20.8 µM | [9] 0.033 µM

Cc1ccccc1[N+](=O)[O-]
inactive: [2] | [3] | [4] | [5] | [6] | [7] | [8] | [9]

COS(=O)(=O)OC
inactive: [2] | [3] | [4] | [5] | [6] | [7] | [8] | [9]

C[C@]12CCC(=O)C=C1CC[C@@H]1[C@@H]2CC[C@@]2(C)[C@H]1CC[C@]2(C)O
inactive: [2] | [4] | [5] | [7]
active: [3] 5.73 µM | [6] 0.647 µM | [8] 9.08 µM | [9] 45.8 µM

O=NN(c1ccccc1)c1ccccc1
inactive: [2] | [3] | [4] | [5] | [6] | [7] | [8] | [9]

Cc1cccc([N+](=O)[O-])c1
inactive: [2] | [3] | [4] | [5] | [6] | [7] | [8] | [9]

CCOCCOC(C)=O
inactive: [2] | [3] | [4] | [5] | [6] | [7] | [8] | [9]

Nn1cnnc1
inactive: [2] | [3] | [4] | [5] | [6] | [7] | [8] | [9]

CO/C=C(/C(=O)OC)c1ccccc1COc1cccc(C(F)(F)F)n1
active: [4] 24.7 µM | [5] 1.91 µM | [6] 5.64 µM | [7] 28 µM | [8] 3.03 µM
inactive: [2] | [3] | [9]

CN(C)c1nc(=O)n(C2CCCCC2)c(=O)n1C
inactive: [2] | [3] | [4] | [5] | [6] | [7] | [8] | [9]

CC(C)C(=O)OCC(C)(C)C(OC(=O)C(C)C)C(C)C (configuration not stated)
inactive: [2] | [3] | [4] | [5] | [6] | [7] | [8] | [9]

Cc1ccccc1O
inactive: [2] | [3] | [4] | [5] | [6] | [7] | [8] | [9]

O=C(O)C(F)(F)C(F)(F)C(F)(F)C(F)(F)C(F)(F)F
inactive: [2] | [3] | [4] | [5] | [6] | [7] | [9]
active: [8] 9.92 µM

Oc1ccc(Cl)cc1Cl
inactive: [3] | [4] | [5] | [6] | [7] | [8] | [9]

Cc1cccc(C)c1N
inactive: [2] | [3] | [4] | [5] | [6] | [7] | [8] | [9]

Clc1ccc(Cl)cc1
inactive: [2] | [3] | [4] | [5] | [6] | [7] | [8] | [9]

C1CC2OC2CC1C1CO1 (configuration not stated)
inactive: [2] | [3] | [4] | [5] | [6] | [7] | [8] | [9]

Oc1ccc(C(c2ccc(O)cc2)(C(F)(F)F)C(F)(F)F)cc1
inactive: [2] | [3] | [4] | [5] | [7] | [8] | [9]
active: [6] 86.6 µM

CC(c1ccc(O)cc1)(c1ccc(O)cc1)c1ccc(O)cc1
inactive: [5]
active: [2] 70.9 µM | [3] 72.9 µM | [4] 35.9 µM | [6] 20.8 µM | [7] 81 µM | [8] 33.8 µM | [9] 61.6 µM
